Source: PubChem
TRPM1 prom inh – inhibitors of MITF-dependent TRPM1 promoter reporter, primary screen, cell-based, SK-MEL-5, single point, luciferase; SK-MEL-5 TRPM1 promoter luciferase, 24 h; inhibition, % at 12.5 µM; actives 0.83% (n = 330,000); AID 488899, 2010;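 active = mean inhibition across replicates of 60% or more, whatever share of single replicates reaches that level; inconclusive = some that reach 60%, reason not given; inactive = mean inhibition across replicates below 60%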
LMP1 NFkB inh – EBV LMP1-driven NF-kappaB luciferase reporter inhibitors, primary screen, cell-based, luminescence, single point | LMP1-induced NF-kappaB luciferase reporter cells | actives 0.69% (n = 350,000) | inhibition, % at 12.5 µM; in the data active = inhibition above about 41%; inconclusive = no clear call, values can overlap the other calls;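 also: 0% = neutral control wells and 100% = reference inhibitor control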
Peg3 prom inh – Peg3 promoter-driven luciferase inhibitors, primary screen, cell-based, HeLa, luciferase luminescence; actives 1.7% (n = 360,000); HeLa PEG-Prom luciferase reporter, overnight; inhibition, % at 20 µM;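 active = inhibition of at least 50% at 20 µM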
Shn3 inh set2 – reduction of Shn3 3'UTR firefly luciferase signal, primary screen, Schnurri-3 inhibitor project, cell-based, Clone20 osteoblasts, set 2; Clone20 osteoblast Shn3 3'UTR firefly luciferase, 24 h; inhibition, % at 12.5 µM; actives 0.52% (n = 360,000); AID 588674, 2011;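 active = mean inhibition of at least 75% with every replicate also reaching 75%; inconclusive = mean inhibition at least 75% but some replicate below; inactive = mean inhibition below 75%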;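 also: 0% = median of neutral control wells and 100% = pilot-screen positive control compound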
KKLEB cytotox – cytotoxicity in KKLEB CF airway cells, primary screen, cytotoxicity control for CF NF-kB inhibitor project, cell-based, uHTS, fluorescence assay plates; activity change (cytotoxicity), % at 5 µM; KKLEB CF airway cells viability, ATPlite luminescence, overnight; active compounds read low; cells stimulated with P. aeruginosa culture filtrate; actives 0.36% (n = 360,000);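 active = corrected activity change at or below -50% at 5 µM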
CF NFkB block – inhibitors of PAF-induced NF-kB signaling, primary screen, cell-based, GFP fluorescence, uHTS; KKLEB NF-kB-GFP reporter, GFP fluorescence overnight; inhibition, % at 5 µM; actives 0.86% (n = 360,000);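 active = at least 50% inhibition at 5 µM, scaled per plate between neutral and stimulator controls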;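 also: PAF is a Pseudomonas aeruginosa culture filtrate used as stimulus; plate controls were PAF-stimulated DMSO wells for no effect and unstimulated DMSO wells for full effect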
Active calls of the source: *; u = inconclusive; x = not tested or not shown; ! = a repeat was not active. Sampled rows, rich in hits. Any-hit rate of the full collection: about 2.9%.

SMILES | TRPM1 prom inh | LMP1 NFkB inh | Peg3 prom inh | Shn3 inh set2 | KKLEB cytotox | CF NFkB block
CN(C)c1ccc(NC(=S)Nc2ccc3c(c2)c(=O)n(C)n3-c2ccc(C(C)(C)C)cc2)cc1 | x | x | -43 | 56 | 6 | -4
O=C(Nc1ccc(Cl)c([N+](=O)[O-])c1)c1ccco1 | -17 | -8 | -53 | -33 | 1 | -2
CN(C)CCCn1c(=O)n(CCc2ccccc2)c(=O)c2c3c(sc21)CCCCC3 | 53 | 3 | 101* | 18 | -11 | 22
Nn1cnc2c(ncn2C2OC(CO)C(O)C2O)c1=O (stereo not drawn) | x | x | 12 | -25 | -12 | -1
COCCn1c(SCC(=O)Nc2ccc(F)cc2)nc2c(c1=O)SCC2 | x | -4 | 2 | 18 | 1 | -18
O=C(C(=NNc1ccccc1)C(=S)Nc1ccccc1)c1ccccc1 | x | x | -2 | -8 | -33 | 4
Cc1ccc(C(=O)Nc2nnc(-c3ccc(C(C)(C)C)cc3)s2)cc1 | -11 | 57* | -26 | -18 | -2 | -5
O=C(NCC(=O)c1ccccc1)OCc1ccc([N+](=O)[O-])cc1 | -23 | 68* | -44 | 1 | 1 | 2
Cc1ccc(C)c(Cn2c3ccccc3c3cnn(CC(=O)NCCCN4CCCCC4)c(=O)c32)c1 | u | -5 | 86* | 3 | 0 | 5
O=C(CN1c2ccccc2Sc2ccccc21)NNC(=S)Nc1ccc(Cl)cc1 | -5 | 0 | 13 | 18 | 22 | 23
O=C(/C=C/Sc1ccc(C(F)(F)F)cn1)c1ccccc1 | 41 | -7 | 96* | 31 | -3 | -18
CCCc1ccc(C2C3=C(CC(C)(C)CC3=O)NC3=C2C(=O)c2ccccc23)cc1 (stereo not drawn) | 5 | 6 | 56* | 50 | -10 | -1
CC[C@H](C)[C@@H](C(=O)NCCCCCCCCCCC(=O)N1CCN(C(=O)OC(C)(C)C)CC1)n1cc(CCCCCNC(=O)OC(C)(C)C)nn1 | 65* | 19 | 28 | 89* | -1 | 10
Cc1ccc(-n2c(=O)cc(N3CC(C)OC(C)C3)[nH]c2=O)cc1 (stereo not drawn) | x | -5 | -1 | 1 | -6 | -6
Oc1ccccc1N=Nc1ccccc1O | 9 | 67* | -13 | 69 | 0 | 1
O=[N+]([O-])c1cc2no[n+]([O-])c2cc1N1CCCCC1 | 80* | -76 | 99* | -23 | 2 | -77
O=C(N/N=C/c1c(O)ccc2ccccc12)C(=O)N1CCCC1 | x | 24 | 30 | 82* | -6 | 3
COc1ccc2[nH]c(C(=O)N/N=C/c3ccc(O)cc3O)cc2c1 | 59 | 40 | 39 | 89* | 4 | 24
Cc1ccc(NC(=O)CCC(=O)NN=Cc2ccc(C)o2)c(C)c1 | x | x | -1 | -2 | 20 | -38
CCCCOC(=O)/C=C/c1ccc(OC(=O)OC)c(OC(=O)OC)c1 | -19 | -15 | -152 | 96* | -11 | 13
Cc1ccc(NS(=O)(=O)c2ccccc2F)cc1S(=O)(=O)N1CCCCC1 | x | 4 | 4 | -23 | 16 | 1
CC(=O)Oc1ccc(N(C(C)=O)S(=O)(=O)c2ccc(C)cc2)c2ccccc12 | 22 | 10 | 4 | 16 | -21 | 38
C[C@H]1CN([C@@H](C)CO)C(=O)c2cc(Br)cnc2O[C@H]1CN(C)Cc1ccccc1C(=O)O | x | -2 | -4 | -18 | -2 | 13
CC(=O)Nc1cccc(C(=O)/C=C/c2ccc[nH]2)c1 | -46 | 6 | -112 | -18 | 4 | 3
CC(C)(C)c1ccc(C(=O)NCCC(=O)NCc2ccc(F)cc2)cc1 | x | -16 | -7 | 8 | 5 | -7
SMILES | TRPM1 prom inh | LMP1 NFkB inh | Peg3 prom inh | Shn3 inh set2 | KKLEB cytotox | CF NFkB block
COc1cc(N(C)C)c([N+](=O)[O-])cc1C(=O)N1CCN(Cc2ccccc2)CC1 | 4 | 51* | 13 | 23 | 12 | 27
Oc1ccc(-c2csc(Nc3cccc4ccccc34)n2)cc1O | -10 | -4 | -6 | 87* | 0 | -9
CC(C)Cc1ccc(S(=O)(=O)N2CCOCC2)cc1 | 3 | -6 | 6 | -20 | -5 | 17
Cc1ccccc1C(=O)O/N=C(\N)Cc1cccs1 | -85 | -50 | -178 | -49 | 11 | -13
CCCC(=O)N1CCC1(C)C(=O)NS(=O)(=O)c1ccc(C(C)(C)C)cc1 (stereo not drawn) | x | x | 2 | 16 | 5 | -13
COc1cc(NC(=O)c2cccc3c(-c4cnn(C)c4)coc23)cc(OC)c1OC | x | x | 78* | 24 | -4 | -6
COc1ccc(-n2c(C)c([N+](=O)[O-])c3ccc(O)c(CN(C)C)c32)cc1 | -13 | 70* | 33 | 4 | -23 | 79*
COC(=O)C[C@H](NC(=O)Cn1cc(C)c(=O)[nH]c1=O)C(=O)OC | -18 | 8 | 3 | -11 | -3 | 5
N#Cc1c(N)[nH]c2ccc(Sc3ccccc3)cc12 | 13 | 4 | 0 | -5 | -14 | 47
CCn1ccnc1CNC(=O)c1ccc(OC2CCN(C(=O)COC)CC2)cc1 | -5 | -7 | 4 | -9 | -9 | 14
CCC1CCCCN1CCCNC(=O)C1CCN(Cc2nc(-c3ccc(Cl)cc3)oc2C)CC1 (stereo not drawn) | 100* | -68 | 80* | -12 | -17 | 8
Cc1ncccc1C(=O)N1CCCC(c2cc(C(=O)Nc3ccc(C(C)(C)C)cc3)no2)C1 (stereo not drawn) | x | x | -23 | 28 | -2 | 10
CC(C)(C)OC(=O)N1CCCC(C(=O)Nc2ccc(C(=O)NC3CC3)cc2)C1 (stereo not drawn) | -3 | -2 | 12 | 10 | 3 | -9
COc1ccc(C(=O)Nc2sc3c(c2C#N)CCN(C(C)=O)C3)cc1 | 17 | -6 | -7 | 7 | -9 | -5
O=C(c1sc2cc([N+](=O)[O-])ccc2c1Cl)N1CCOCC1 | 2 | 61* | 7 | 5 | -5 | 1
Fc1ccc(CSc2ncnc3scc(-c4ccccc4)c23)cc1 | -14 | 6 | 20 | -3 | -9 | 43
COc1ccc(-c2nc(-c3ccc(NC(=O)c4ccc(Br)o4)cc3)no2)cc1OC | 3 | 6 | 54* | 17 | -6 | -4
COC(=O)c1ccc(NC(=O)C(=O)c2c[nH]c3ccccc23)cc1 | -34 | -18 | -134 | -27 | -4 | 0
COc1cc(Cl)ccc1OC1(C)CCN(Cc2ccc3ccccc3c2)C1 (stereo not drawn) | x | x | -9 | -1 | -17 | 6
CCCCCCCCCCC(C(=O)O)C1(C(=O)O)CCC(=O)O1 (stereo not drawn) | x | x | 2 | -7 | 3 | -8
Cc1ccc(C2CC(C(F)F)n3ncc(C(=O)Nc4cnn(Cc5ccccc5C)c4)c3N2)cc1 (stereo not drawn) | 0 | -15 | 61* | 9 | -16 | 19
